How the values were obtained:
Experiment in all cases: DAPPL (digital affinity profiling via proximity ligation, sequencing); 10 mM Tris-HCl pH 7.5, 50 mM NaCl, 1 mM DTT, 4% glycerol, room temperature, 30 min; GST-TFs on glutathione beads, 16-mer random dsDNA library, 0.1% formaldehyde crosslink after washing; high values mean tight binding
Conditions in all cases: protein: recombinant; tags: N-terminal GST; dsDNA, one strand shown
FLI1 = target: T1, FLI1 (Homo sapiens, UniProt Q01543 1-452)
T1 sequence: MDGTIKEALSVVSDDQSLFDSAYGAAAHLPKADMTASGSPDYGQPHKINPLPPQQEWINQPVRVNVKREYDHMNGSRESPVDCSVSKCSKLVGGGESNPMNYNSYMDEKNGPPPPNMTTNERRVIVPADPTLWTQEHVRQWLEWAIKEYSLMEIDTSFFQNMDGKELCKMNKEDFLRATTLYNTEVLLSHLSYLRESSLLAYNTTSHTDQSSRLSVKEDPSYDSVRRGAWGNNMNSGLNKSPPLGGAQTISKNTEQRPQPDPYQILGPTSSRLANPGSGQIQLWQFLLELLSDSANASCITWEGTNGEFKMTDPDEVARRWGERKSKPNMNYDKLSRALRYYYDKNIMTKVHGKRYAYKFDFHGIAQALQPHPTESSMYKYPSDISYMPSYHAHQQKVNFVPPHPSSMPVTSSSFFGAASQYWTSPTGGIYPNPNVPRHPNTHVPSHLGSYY
Outline: (§1)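 Pools were built from human transcription factors expressed in yeast as GST fusions, captured on glutathione beads and DNA-barcoded, along with a tag-only sample. Incubation with 200 nmole of a 16-mer random double-stranded DNA library lasted 30 min at room temperature in Tris/NaCl/DTT/glycerol buffer, and was followed by washing, 0.1% formaldehyde crosslinking, proximity ligation, PCR amplification and Illumina NextSeq500 sequencing. Binding signal is the quotient of each hexamer's read frequency for a factor and its frequency for the tag-only sample.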

ELK1 = target: T2, ELK1 (Homo sapiens, UniProt P19419 1-428)
T2 sequence: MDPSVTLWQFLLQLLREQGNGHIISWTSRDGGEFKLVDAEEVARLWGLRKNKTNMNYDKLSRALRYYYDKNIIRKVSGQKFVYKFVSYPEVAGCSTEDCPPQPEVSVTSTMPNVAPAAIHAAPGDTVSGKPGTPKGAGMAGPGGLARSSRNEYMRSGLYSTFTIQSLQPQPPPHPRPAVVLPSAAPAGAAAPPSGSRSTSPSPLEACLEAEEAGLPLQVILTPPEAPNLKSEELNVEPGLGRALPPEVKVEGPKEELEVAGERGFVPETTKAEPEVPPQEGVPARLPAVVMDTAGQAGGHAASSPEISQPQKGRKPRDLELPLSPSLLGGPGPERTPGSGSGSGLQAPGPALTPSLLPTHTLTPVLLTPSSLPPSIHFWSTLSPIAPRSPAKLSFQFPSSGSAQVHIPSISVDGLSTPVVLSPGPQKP
Outline: as §1

GABPA = target: T3, GABPA (Homo sapiens, UniProt Q06546 1-454)
T3 sequence: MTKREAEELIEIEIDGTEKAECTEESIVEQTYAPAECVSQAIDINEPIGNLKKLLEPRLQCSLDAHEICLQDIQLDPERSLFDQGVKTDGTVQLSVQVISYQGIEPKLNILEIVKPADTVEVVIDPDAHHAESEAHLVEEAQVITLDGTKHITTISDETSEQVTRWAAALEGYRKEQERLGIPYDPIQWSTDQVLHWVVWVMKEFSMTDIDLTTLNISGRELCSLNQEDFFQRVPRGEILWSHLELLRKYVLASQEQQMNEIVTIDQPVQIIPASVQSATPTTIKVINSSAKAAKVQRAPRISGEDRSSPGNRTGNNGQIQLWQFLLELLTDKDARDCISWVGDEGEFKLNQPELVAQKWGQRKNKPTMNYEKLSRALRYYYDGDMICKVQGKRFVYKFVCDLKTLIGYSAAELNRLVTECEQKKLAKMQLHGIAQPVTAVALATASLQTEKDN
Outline: as §1

ERG = target: T4, ERG (Homo sapiens, UniProt P11308 1-479)
T4 sequence: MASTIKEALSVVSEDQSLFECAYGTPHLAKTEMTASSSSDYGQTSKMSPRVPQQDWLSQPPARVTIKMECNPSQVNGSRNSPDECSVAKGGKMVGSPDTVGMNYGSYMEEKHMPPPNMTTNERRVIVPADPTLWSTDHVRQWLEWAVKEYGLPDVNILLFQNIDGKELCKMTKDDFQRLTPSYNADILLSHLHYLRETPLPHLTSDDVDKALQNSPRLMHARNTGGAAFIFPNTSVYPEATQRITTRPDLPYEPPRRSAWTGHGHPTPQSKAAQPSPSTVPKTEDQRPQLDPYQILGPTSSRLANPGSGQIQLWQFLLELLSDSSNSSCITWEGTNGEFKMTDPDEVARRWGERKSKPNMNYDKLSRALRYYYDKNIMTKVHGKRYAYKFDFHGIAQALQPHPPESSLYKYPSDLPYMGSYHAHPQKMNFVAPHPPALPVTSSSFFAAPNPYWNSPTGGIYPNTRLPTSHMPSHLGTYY
Outline: as §1

ELF1 = ELF1 (Homo sapiens, UniProt P32519 1-619)
Outline: as §1

EHF = target: T5, EHF (Homo sapiens, UniProt Q9NZC4 1-300)
T5 sequence: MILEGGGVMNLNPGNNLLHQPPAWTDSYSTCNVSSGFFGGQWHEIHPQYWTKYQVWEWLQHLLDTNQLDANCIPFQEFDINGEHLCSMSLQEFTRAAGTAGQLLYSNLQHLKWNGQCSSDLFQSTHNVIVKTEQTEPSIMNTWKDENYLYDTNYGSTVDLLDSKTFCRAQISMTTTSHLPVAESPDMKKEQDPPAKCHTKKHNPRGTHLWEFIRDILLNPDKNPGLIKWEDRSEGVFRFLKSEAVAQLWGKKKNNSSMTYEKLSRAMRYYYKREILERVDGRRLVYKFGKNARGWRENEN
Outline: as §1

SPI1 = SPI1 (Homo sapiens, UniProt P17947 1-270)
Outline: as §1

SPIB = SPIB (Homo sapiens, UniProt Q01892 1-262)
Outline: as §1

ELK3 = target: T6, ELK3 (Homo sapiens, UniProt P41970 1-407)
T6 sequence: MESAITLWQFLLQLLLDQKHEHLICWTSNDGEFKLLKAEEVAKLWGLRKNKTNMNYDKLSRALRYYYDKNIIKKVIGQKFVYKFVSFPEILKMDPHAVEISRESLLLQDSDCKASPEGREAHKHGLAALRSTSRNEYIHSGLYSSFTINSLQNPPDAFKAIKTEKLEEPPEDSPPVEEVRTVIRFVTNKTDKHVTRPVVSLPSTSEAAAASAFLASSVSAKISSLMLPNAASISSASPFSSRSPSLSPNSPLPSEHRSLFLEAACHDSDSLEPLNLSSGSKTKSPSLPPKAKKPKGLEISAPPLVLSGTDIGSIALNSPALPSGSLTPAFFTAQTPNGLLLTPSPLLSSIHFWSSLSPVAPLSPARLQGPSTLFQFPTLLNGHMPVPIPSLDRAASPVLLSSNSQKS
Outline: as §1

Sequence of ELF1 (P32519 whole entry): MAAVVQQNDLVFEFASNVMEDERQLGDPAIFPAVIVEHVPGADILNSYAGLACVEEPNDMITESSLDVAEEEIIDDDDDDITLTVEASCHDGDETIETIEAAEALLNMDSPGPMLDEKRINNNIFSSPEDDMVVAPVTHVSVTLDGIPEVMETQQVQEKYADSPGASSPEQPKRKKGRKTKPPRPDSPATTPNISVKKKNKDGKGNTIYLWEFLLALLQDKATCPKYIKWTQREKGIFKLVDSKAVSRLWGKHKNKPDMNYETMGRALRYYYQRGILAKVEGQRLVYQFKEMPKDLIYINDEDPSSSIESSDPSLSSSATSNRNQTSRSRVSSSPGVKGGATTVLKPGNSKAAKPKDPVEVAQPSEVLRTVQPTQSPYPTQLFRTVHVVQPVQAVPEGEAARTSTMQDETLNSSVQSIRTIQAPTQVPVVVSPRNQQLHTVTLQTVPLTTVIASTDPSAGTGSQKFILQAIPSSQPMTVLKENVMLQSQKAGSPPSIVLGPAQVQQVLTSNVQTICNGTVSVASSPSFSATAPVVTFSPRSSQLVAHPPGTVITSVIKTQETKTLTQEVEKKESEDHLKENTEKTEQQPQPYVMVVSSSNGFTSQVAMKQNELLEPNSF
Sequence of SPIB (Q01892 whole entry): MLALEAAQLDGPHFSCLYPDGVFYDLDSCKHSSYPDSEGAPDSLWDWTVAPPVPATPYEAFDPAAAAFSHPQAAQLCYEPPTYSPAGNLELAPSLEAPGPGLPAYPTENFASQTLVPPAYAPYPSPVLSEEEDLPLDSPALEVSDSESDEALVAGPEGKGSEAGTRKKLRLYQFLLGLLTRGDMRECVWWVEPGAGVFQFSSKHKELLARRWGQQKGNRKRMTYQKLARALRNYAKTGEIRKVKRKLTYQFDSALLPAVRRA

Row | Sequence | binding signal (FLI1) | binding signal (ELK1) | binding signal (GABPA) | binding signal (ERG) | binding signal (ELF1) | binding signal (EHF) | binding signal (SPI1) | binding signal (SPIB) | binding signal (ELK3)
1 | ATTCTT | 1.48 fold enrichment (6-mer frequency, TF over GST control) | 1.44 fold enrichment (6-mer frequency, TF over GST control) | 1.49 fold enrichment (6-mer frequency, TF over GST control) | 1.5 fold enrichment (6-mer frequency, TF over GST control) | 1.51 fold enrichment (6-mer frequency, TF over GST control) | 1.45 fold enrichment (6-mer frequency, TF over GST control) | 1.44 fold enrichment (6-mer frequency, TF over GST control) | 1.56 fold enrichment (6-mer frequency, TF over GST control) | 1.61 fold enrichment (6-mer frequency, TF over GST control)
2 | CTATCC | 1.45 fold enrichment (6-mer frequency, TF over GST control) | 1.4 fold enrichment (6-mer frequency, TF over GST control) | 1.29 fold enrichment (6-mer frequency, TF over GST control) | 1.34 fold enrichment (6-mer frequency, TF over GST control) | 1.38 fold enrichment (6-mer frequency, TF over GST control) | 1.29 fold enrichment (6-mer frequency, TF over GST control) | 1.28 fold enrichment (6-mer frequency, TF over GST control) | 1.4 fold enrichment (6-mer frequency, TF over GST control) | 1.48 fold enrichment (6-mer frequency, TF over GST control)
3 | TGATTC | 1.12 fold enrichment (6-mer frequency, TF over GST control) | 1.09 fold enrichment (6-mer frequency, TF over GST control) | 1.1 fold enrichment (6-mer frequency, TF over GST control) | 1.08 fold enrichment (6-mer frequency, TF over GST control) | 1.1 fold enrichment (6-mer frequency, TF over GST control) | 1.12 fold enrichment (6-mer frequency, TF over GST control) | 1.06 fold enrichment (6-mer frequency, TF over GST control) | 1.17 fold enrichment (6-mer frequency, TF over GST control) | 1.02 fold enrichment (6-mer frequency, TF over GST control)
4 | CGAGCT | 1.02 fold enrichment (6-mer frequency, TF over GST control) | 1.02 fold enrichment (6-mer frequency, TF over GST control) | 1.09 fold enrichment (6-mer frequency, TF over GST control) | 1.04 fold enrichment (6-mer frequency, TF over GST control) | 1.06 fold enrichment (6-mer frequency, TF over GST control) | 1.13 fold enrichment (6-mer frequency, TF over GST control) | 1.03 fold enrichment (6-mer frequency, TF over GST control) | 1.04 fold enrichment (6-mer frequency, TF over GST control) | 1.06 fold enrichment (6-mer frequency, TF over GST control)
5 | ATCATA | 1.07 fold enrichment (6-mer frequency, TF over GST control) | 1.06 fold enrichment (6-mer frequency, TF over GST control) | 1.16 fold enrichment (6-mer frequency, TF over GST control) | 1.05 fold enrichment (6-mer frequency, TF over GST control) | 1.12 fold enrichment (6-mer frequency, TF over GST control) | 1.03 fold enrichment (6-mer frequency, TF over GST control) | 1.05 fold enrichment (6-mer frequency, TF over GST control) | 1.18 fold enrichment (6-mer frequency, TF over GST control) | 1.09 fold enrichment (6-mer frequency, TF over GST control)
6 | CCCCCG | 1.21 fold enrichment (6-mer frequency, TF over GST control) | 1.09 fold enrichment (6-mer frequency, TF over GST control) | 1.03 fold enrichment (6-mer frequency, TF over GST control) | 1.18 fold enrichment (6-mer frequency, TF over GST control) | 1.1 fold enrichment (6-mer frequency, TF over GST control) | 1.1 fold enrichment (6-mer frequency, TF over GST control) | 1.08 fold enrichment (6-mer frequency, TF over GST control) | 1.09 fold enrichment (6-mer frequency, TF over GST control) | 1.07 fold enrichment (6-mer frequency, TF over GST control)
7 | TGTCCC | 1.27 fold enrichment (6-mer frequency, TF over GST control) | 1.35 fold enrichment (6-mer frequency, TF over GST control) | 1.33 fold enrichment (6-mer frequency, TF over GST control) | 1.38 fold enrichment (6-mer frequency, TF over GST control) | 1.28 fold enrichment (6-mer frequency, TF over GST control) | 1.32 fold enrichment (6-mer frequency, TF over GST control) | 1.22 fold enrichment (6-mer frequency, TF over GST control) | 1.36 fold enrichment (6-mer frequency, TF over GST control) | 1.47 fold enrichment (6-mer frequency, TF over GST control)
